Gal4-VP16 FLuc – VP16 counterscreen qHTS for inhibitors of ROR gamma transcriptional activity | AID 2546, 2010 | Drosophila S2 Gal4-VP16 UAS-luciferase, luminescence, 20 h | Potency, µM (doses to about 53.6 µM), hits mostly inhibitors | actives 3.5% (n = 310,000);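 note: Gal4-VP16 expression switched on by copper sulfate through the metallothionein promoter; nearly all actives have a fitted effect of over 50% in size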
IL-1B inflam inh – qHTS for Inhibitors of Inflammasome Signaling: IL-1-beta AlphaLISA Primary Screen. THP-1 LPS/ATP IL-1B secretion, AlphaLISA, 16 h; hits give low values. AID 743279, 2014. activity change, % at 57.5 µM. actives 4.7% (n = 360,000); in the data active = activity change below about -50%; inconclusive = mostly about -30% to -49%
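Secreted IL-1B measured by AlphaLISA bead assay after 16 h compound exposure of THP-1 cells; compounds (final up to 57.5 uM) added 1 h before LPS (250 ng/mL) and ATP (1.25 mM) stimulation; lower signal means less secretion.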
DT40 TDP1 CPT – qHTS for Inhibitors of human tyrosyl-DNA phosphodiesterase 1 (TDP1): qHTS in cells in presence of CPT; actives 12% (n = 420,000); Potency, µM (top dose mostly 46.2 µM), most hits filed as inhibitors; chicken DT40 Tdp1-/-;hTDP1 cells + 20 nM CPT, ATP luminescence, 48 h; AID 686979, 2013; note: nearly all actives have a fitted effect of over 55% in size
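Chicken DT40 Tdp1-/- cells complemented with human TDP1, 400 cells/well, exposed to compounds plus 20 nM camptothecin for at least 48 h at 37 C; viability read as ATP content by CellTiter-Glo luminescence.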
TDP1 cell noCPT – qHTS for Inhibitors of human tyrosyl-DNA phosphodiesterase 1 (TDP1): qHTS in cells in absence of CPT; DT40 Tdp1-/- hTDP1 cells, no CPT, ATP luminescence, 48 h; Potency, µM (titrated, usually from 46.2 µM), usual class: inhibitors; actives 15% (n = 420,000); AID 686978, 2013; note: nearly all actives have a fitted effect of over 55% in size
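Growth kinetics read by CellTiter-Glo luminescence after ≥48 hr at 37 °C. Cells: DT40 Tdp1-/- stably carrying human TDP1, 400 per well, compound exposure in the absence of CPT (DMSO vehicle).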
LDHA inh – qHTS assay for inhibitors of human lactate dehydrogenase. L-lactate dehydrogenase A chain (Homo sapiens), P00338. AID 1347041, 2019. activity change, % (values are at about 110 or 230 µM). purified LDHA, NADH/diaphorase-resazurin fluorescence; hits give low values. actives 0.15% (n = 480,000); in the data active = activity change below about -30%; inconclusive = mostly about -25% to -30%
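Remaining NADH was detected by diaphorase (0.133 mg/mL) converting 37 µM resazurin to fluorescent resorufin, read at 0 and 20 minutes. The preceding 5-minute room-temperature reaction used 2 nM LDHA, 0.2 mM sodium pyruvate and 0.06 mM NADH at pH 7.4.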
RORg inh – qHTS for inhibitors of ROR gamma transcriptional activity | Nuclear receptor ROR-gamma (Mus musculus), P51450 | Drosophila S2 Gal4-RORgamma UAS-luciferase reporter, 20 h | Potency, µM (top dose mostly 53.6 µM), usual class: inhibitors | actives 5.4% (n = 310,000) | AID 2551, 2010; note: nearly all actives have a fitted effect of over 60% in size
Target sequence (P51450 whole entry, looked up, the tested form may be a part): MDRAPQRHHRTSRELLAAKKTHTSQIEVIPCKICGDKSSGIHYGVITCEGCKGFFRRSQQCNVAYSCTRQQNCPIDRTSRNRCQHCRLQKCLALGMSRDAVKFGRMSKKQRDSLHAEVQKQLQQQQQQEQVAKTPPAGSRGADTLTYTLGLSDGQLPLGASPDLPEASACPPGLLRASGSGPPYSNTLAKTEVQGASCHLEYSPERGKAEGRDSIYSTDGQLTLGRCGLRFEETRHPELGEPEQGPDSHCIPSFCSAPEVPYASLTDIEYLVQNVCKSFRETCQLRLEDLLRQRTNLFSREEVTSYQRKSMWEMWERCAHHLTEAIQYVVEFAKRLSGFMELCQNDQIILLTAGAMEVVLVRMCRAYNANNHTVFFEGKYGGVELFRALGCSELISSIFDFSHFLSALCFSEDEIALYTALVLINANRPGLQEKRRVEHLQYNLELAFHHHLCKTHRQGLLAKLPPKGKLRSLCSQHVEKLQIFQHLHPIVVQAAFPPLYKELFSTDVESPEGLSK
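ROR gamma transcriptional activity was tracked as Gal4-UAS luciferase output in stably transfected Drosophila Schneider cells, with compound added 1 hr before 700 uM copper sulfate induction and a 20 hr ambient-temperature incubation.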
Each line names hits and unclear results; the compound was inactive in the other large screens. A selection: hits, their analogues and other compounds. The true share with any hit is near 18%. Unless noted, calls come from the whole dose curve; as a rule, active = well fitted curve in the direction sought with a large enough effect; inconclusive = small, poorly fitted or top-dose-only effect, or another doubt; inactive = no such curve, though single readings can be large; an effect the other way counts as inactive or inconclusive.

Cc1cc(-c2cccc([N+](=O)[O-])c2)nc2ccccc12	none
CC1(C(=O)NS(=O)(=O)C2CC2)CCCN(C(=O)c2ccc(F)cc2Cl)C1 (stereo unspecified)	DT40 TDP1 CPT inconclusive, TDP1 cell noCPT 1.5µM (no result: Gal4-VP16 FLuc, RORg inh)
CCN(CC)S(=O)(=O)c1ccc(OC)c(NC(=O)c2nn(C(C)C)c(=O)c3ccccc23)c1	none (no result: Gal4-VP16 FLuc, IL-1B inflam inh, DT40 TDP1 CPT, TDP1 cell noCPT, RORg inh)
Cc1ccc(-c2csc3nc(-c4ccncc4)[nH]c(=O)c23)cc1	DT40 TDP1 CPT 4.11µM, TDP1 cell noCPT 2.59µM
COc1ccccc1-c1noc2c1C(=O)N(Cc1cn(-c3ccc(Cl)cc3)nn1)CC2	DT40 TDP1 CPT inconclusive, TDP1 cell noCPT 23µM (no result: Gal4-VP16 FLuc, RORg inh)
CC(=O)CSc1nnc2c3ccccc3nc(C(C)(C)C)n12	none
CCn1c(=O)c2ccccc2n2c(SCC(=O)NCc3cccs3)nnc12	none
O=C(NCC(c1ccccc1)c1ccccc1)c1n[nH]c(=O)c2ccccc12	none (no result: Gal4-VP16 FLuc, IL-1B inflam inh, DT40 TDP1 CPT, TDP1 cell noCPT, RORg inh)
CCOc1ccccc1NC(=O)CN1C(=O)CC(c2ccc(C)c(C)c2)=Nc2ccccc21	none (no result: Gal4-VP16 FLuc, IL-1B inflam inh, RORg inh)
COc1ccc(NC(=S)NC(=O)c2ccc(Br)o2)cc1	Gal4-VP16 FLuc inconclusive, TDP1 cell noCPT inconclusive, RORg inh 1µM
Cc1oc2cc(OCc3cnn(-c4ccccc4)c3)ccc2c(=O)c1Oc1ccccc1F	none
COc1cc(/C=C(/C(=O)c2cccs2)c2nc3ccccc3[nH]2)ccc1O	IL-1B inflam inh -106.3, DT40 TDP1 CPT inconclusive, TDP1 cell noCPT 18.4µM
CCN(C(=O)COC(=O)c1ccc(OCc2c(C)noc2C)cc1)c1ccccc1	DT40 TDP1 CPT inconclusive, TDP1 cell noCPT 13µM
Cc1[nH]nc(-c2ccc(O)c(C)c2O)c1Oc1ccccc1	Gal4-VP16 FLuc inconclusive, RORg inh inconclusive
CC1NC(C)(C)Cc2c1ccc1ccccc21 (stereo unspecified)	none
Cc1ccc(C(=O)CSc2nnc3c4ccccc4nc(C(C)(C)C)n23)cc1	DT40 TDP1 CPT inconclusive, TDP1 cell noCPT 12µM
CC(C)(Oc1ccc(Cl)cc1)C(=O)Oc1ccc(-c2ccc(C#N)cc2)cc1	none (no result: Gal4-VP16 FLuc, IL-1B inflam inh, DT40 TDP1 CPT, TDP1 cell noCPT, RORg inh)
COC(=O)NC(NC(=O)OC)C(Cl)Cl	none (no result: Gal4-VP16 FLuc, IL-1B inflam inh, DT40 TDP1 CPT, TDP1 cell noCPT, RORg inh)
FC(F)(F)c1cc(Sc2ccccc2)nc(-c2ccccn2)n1	Gal4-VP16 FLuc inconclusive, DT40 TDP1 CPT inconclusive, TDP1 cell noCPT 14.6µM, RORg inh 11.2µM
CCOC(=O)c1c(C)[nH]c(C(=O)CN2C(=O)NC(C)(C)C2=O)c1C	none (no result: Gal4-VP16 FLuc, RORg inh)
CC1=NN(C(=O)c2ccc(Br)cc2)C(O)(C(F)(F)OC(F)(F)F)C1 (stereo unspecified)	Gal4-VP16 FLuc 17.8µM, IL-1B inflam inh -54.8, DT40 TDP1 CPT inconclusive, TDP1 cell noCPT inconclusive, RORg inh 11.2µM
CC(C)C(=O)Nc1ccc2[nH]cc(C(C(=O)O)N3CCN(c4ccccc4)CC3)c2c1 (stereo unspecified)	none (no result: Gal4-VP16 FLuc, IL-1B inflam inh, DT40 TDP1 CPT, TDP1 cell noCPT, RORg inh)
Cc1ccc(Cl)cc1N1CCN(C(=O)CCNS(=O)(=O)c2ccc3c(c2)CCN3C(=O)C2CC2)CC1	DT40 TDP1 CPT 8.2µM, TDP1 cell noCPT 23µM (no result: Gal4-VP16 FLuc, IL-1B inflam inh, RORg inh)
COC(=O)CC(NC(=O)Cc1ccccc1Cl)c1cccs1 (stereo unspecified)	none (no result: Gal4-VP16 FLuc, IL-1B inflam inh, DT40 TDP1 CPT, TDP1 cell noCPT, RORg inh)
Cc1cc2nc(/C=C/c3cccnc3)[nH]c2cc1C	DT40 TDP1 CPT 0.018µM, TDP1 cell noCPT 0.018µM, RORg inh inconclusive
Cc1nc(Cn2cc(S(=O)(=O)N(C)C)ccc2=O)no1	none (no result: Gal4-VP16 FLuc, IL-1B inflam inh, DT40 TDP1 CPT, TDP1 cell noCPT, RORg inh)
O=C(c1cc(-c2cccs2)on1)N1CCCC1c1cccc(F)c1 (stereo unspecified)	none (no result: Gal4-VP16 FLuc, IL-1B inflam inh, DT40 TDP1 CPT, TDP1 cell noCPT, RORg inh)
CC(C)(C)c1cc(C(=O)O)n(Cc2ccc(Cl)cc2Cl)n1	DT40 TDP1 CPT 14.6µM
N#CCC(=O)N/N=C/c1coc2ccccc2c1=O	none
COc1ccccc1NC(=O)CN1C(=O)CC(c2ccc(C)c(C)c2)=Nc2ccccc21	DT40 TDP1 CPT 23µM, TDP1 cell noCPT 23µM (no result: Gal4-VP16 FLuc, IL-1B inflam inh, RORg inh)
COc1ccc(C2(c3ccc(OC)cc3)NC(=O)N(Cn3nnc4ccccc4c3=O)C2=O)cc1	DT40 TDP1 CPT 21µM, TDP1 cell noCPT inconclusive

Compound activity: PubChem BioAssay, National Center for Advancing Translational Sciences (NCATS)
